Source: PubChem BioAssay
NS1 function inh – inhibitors of influenza NS1 protein function; Potency, µM (top dose mostly 46.1 µM), for inactives: at the highest dose activity, positive = more growth; actives 0.4% (n = 270,000); AID 2326; calls by dose curve; note: potency is the fitted concentration of half-maximal effect; actives are rising curves; nearly all actives have a fitted effect of over 50% in size
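Growth recovery, yeast-based: influenza A NS1 expressed in S. cerevisiae causes slow growth, and suppressors are detected by OD600. The parent strain without NS1 is used as positive control.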
Sm TGR inh – blocks Schistosoma mansoni thioredoxin glutathione reductase | Potency, µM (doses to about 114 µM), for the others: at the highest dose activity change, negative = inhibition, actives largely listed as inhibitors | purified TGR, DTNB reduction, TNB absorbance 405 nm | Q962Y6 | actives 3% (n = 360,000) | AID 485364; note: potency is the fitted concentration of half-maximal effect; % is set by controls: 0 for no effect and ±100 for the full control effect; nearly all actives have a fitted effect of over 60% in size
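First, TGR (20 nM dispensed) and NADPH were mixed with compound. Second, a 15 min room-temperature incubation followed. Third, further NADPH and then DTNB were added to start the reaction. Finally, TNB absorbance was monitored kinetically.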
Cycloheximide cs – affects cycloheximide protein synthesis inhibition readout, counter-screen; max response, %; cell reporter, cycloheximide protein synthesis inhibition counterscreen; actives 12% (n = 300,000); in the data active = max response mostly above about 13%, no sharp cut-off; inactive = mostly below about 14%; note: read at 38.3 µM for the half of the compounds with a filed dose; 0% is about no effect
Pf growth 96h – P. falciparum growth inhibition at 96 hour, primary screen for plastid delayed-death inhibitors | AID 504834 | actives 6.9% (n = 320,000) | P. falciparum luciferase reporter growth, 96 h | Potency, µM (titrated, usually from 28.7 µM), for inactives: top-dose activity change, negative = inhibition, usual class: inhibitors; note: potency is the fitted concentration of half-maximal effect; % is set by controls: 0 for no effect and ±100 for the full control effect
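Cell-based qHTS: luciferase-tagged P. falciparum in erythrocytes (2% hematocrit, 0.05% parasitemia final) incubated with compounds for 96 hours, 37 C, 5% CO2; luciferase detection reagent then added and luminescence measured.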
Pf growth 48h – inhibits P. falciparum growth in the first generation, 48 h; Potency, µM (highest dose often 28.7 µM), for the others: at the highest dose activity change, negative = inhibition, actives largely listed as inhibitors; actives 5.9% (n = 310,000); P. falciparum luciferase growth in erythrocytes, 48 h; AID 504832; note: potency is the fitted concentration of half-maximal effect; % is set by controls: 0 for no effect and ±100 for the full control effect
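Firefly luciferase activity from engineered P. falciparum reports growth; inhibitors lower the luminescent signal. Cultures contained 2% hematocrit erythrocytes at 0.1% final parasitemia.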
Shiga toxin inh – blocks Shiga toxin action in Vero cells; Vero cells, Shiga toxin protein synthesis inhibition reporter; inhibition, % at 38.7 µM; actives 9.2% (n = 290,000); AID 2315; in the data active = inhibition mostly above about 28%, no sharp cut-off; inactive = mostly below about 43%; note: 0% is about no effect
* = called active by the depositor; u = inconclusive; x = no result shown; + = active, no number. Sampled rows, rich in hits. Any-hit rate of the full collection: about 21%. Unless noted, calls come from the whole dose curve; as a rule, active = well fitted curve in the direction sought with a large enough effect; inconclusive = small, poorly fitted or top-dose-only effect, or another doubt; inactive = no such curve, though single readings can be large; an effect the other way counts as inactive or inconclusive.

SMILES | NS1 function inh | Sm TGR inh | Cycloheximide cs | Pf growth 96h | Pf growth 48h | Shiga toxin inh
Cc1cccc(C)c1OCC(=O)Nc1ccc(NC(=O)c2ccco2)cc1 | -5% | -7% | 9 | u | u | -1
CCc1ccc(C(=O)NNC(=O)c2ccc(=O)n(C)n2)cc1 | -19% | -6% | 1 | 0% | 26% | -13
CSc1ccc(CN2CCCC(CNC(=O)c3ccc(F)cc3)C2)cc1 (stereo unspecified) | 0% | 9% | 1 | u | u | -7
CCC(=O)Nc1cccc(-c2nc3ccc(C)cc3o2)c1 | -111% | 5% | 52* | -16% | 159% | 125*
CCOC(=O)C1=C(N)Oc2ccc3ccccc3c2C1c1ccc(O)cc1 (stereo unspecified) | 13% | 2% | 5 | u | -16% | 16
O=C(O)Cn1cc(C(=S)N2CCCCC2)c2ccccc21 | x | 0% | 6 | 8.3µM* | -1% | -5
CN(Cc1ccccc1)C(=O)c1ccc(CSc2nc3cccnc3n2Cc2ccccc2F)cc1 | x | 9% | x | x | x | x
Cc1ccc(/C(O)=C2/C(=O)C(=O)N(CCN3CCOCC3)C2c2ccccn2)cc1 (stereo unspecified) | u | 25µM* | 34* | 73% | 31% | 105*
CCOC(=O)Nc1nnc(-c2ccc(OC)cc2)s1 | -8% | -18% | 24* | u | x | 38
COc1ccc(C(=O)c2oc3ccccc3c2NC(=O)c2cc(=O)c3ccc(C)cc3o2)cc1Cl | x | -10% | x | x | x | x
O=C(N/N=C/c1ccc([N+](=O)[O-])o1)c1ccncc1 | 0% | u | 8 | 6.6µM* | 1.9µM* | 5
CCOc1cc(-c2nc(-c3ccccc3OC)no2)cc(OCC)c1OCC | -19% | 1% | -4 | x | -19% | -10
O=C(NCCS(=O)(=O)N1CCN(c2ccccc2)CC1)C1CC1 | x | 2% | x | -9% | 3% | x
CCc1ccc(NC(=O)CCNC(=O)N2C[C@H]3C[C@@H](C2)c2cccc(=O)n2C3)cc1 | -6% | 0% | 27* | 4% | 10% | 31*
COc1cccc(C(=O)NCC2(c3ccc(OC)c(OC)c3)CCCC2)c1 | 3% | -30% | -2 | 0% | -20% | -3
CC(=O)c1ccc(C(=O)N(Cc2cccnc2)c2nc3c(Cl)cccc3s2)cc1 | x | -2% | x | x | x | x
Clc1ccc(CC[C@H](Cn2ccnc2)Sc2c(Cl)cccc2Cl)cc1 | x | x | x | 2µM* | 5.7µM* | x
O=C(CCSc1ccccc1)Nc1nnc(-c2cccs2)o1 | -3% | 28µM* | -1 | 32% | 20% | -9
Cc1cc(Cl)ccc1Oc1nc(-c2ccc(F)cc2)ccc1C#N | u | 7% | 6 | 28% | 29% | 2
COc1ccc(C(=O)CSc2nnn(-c3cccc(NC(C)=O)c3)n2)cc1 | 2% | 0% | 52* | u | 16% | 73*
Cc1cccc(CN2CCCC(C(=O)Nc3ccc(-c4cscn4)cc3)C2)c1 (stereo unspecified) | -2% | 4% | 12 | 9.3µM* | u | -7
COc1ccccc1-c1cc(-c2ccccc2)nc(SC(C(N)=O)c2ccccc2)c1C#N (stereo unspecified) | u | 9% | 6 | 86% | u | -16
COc1ccc(C(=O)COC(=O)c2ccccc2O)c(OC)c1 | x | 2% | x | 280% | 347% | x
COc1ccc(C(CNC(=O)c2ccc(NS(=O)(=O)c3ccc(F)c(C)c3)cc2)N2CCOCC2)cc1 (stereo unspecified) | x | -1% | x | 0% | 10µM* | x
CCOc1ccc(C2C(C(=O)c3ccc(C)o3)=C(O)C(=O)N2CCCN(CC)CC)cc1 (stereo unspecified) | 1% | 35µM* | 2 | 0% | -4% | -4
SMILES | NS1 function inh | Sm TGR inh | Cycloheximide cs | Pf growth 96h | Pf growth 48h | Shiga toxin inh
Cc1nc2cccc(C(=O)Oc3ccc([N+](=O)[O-])cc3)c2o1 | x | -32% | 4 | 102% | 19% | -5
COc1cc2nc(CN3CCC(C(O)(c4ccccc4)c4ccccc4)CC3)[nH]c(=O)c2cc1OC | x | -8% | 6 | u | u | -4
CCCCN(C(=O)CSc1ncn[nH]1)c1c(N)n(Cc2ccccc2)c(=O)[nH]c1=O | x | 1% | x | -2% | 3% | x
CC1CCN(C(c2ccc(N(C)C)cc2)c2nnnn2Cc2ccc(F)cc2)CC1 (stereo unspecified) | -9% | 0% | -3 | x | 2% | -6
O=C(NNc1ccccc1[N+](=O)[O-])Nc1cccc(Cl)c1 | 5% | -30% | 47* | u | -16% | 81*
CCCSc1ccc([C@@H]2[C@H]3C(=O)N(CC)C(=O)[C@H]3[C@]3(C(=O)OC)CCCN23)cc1 | x | -29% | x | 15µM* | 9.3µM* | x
CCn1cc(C(=O)NCCc2ccccc2)c(=O)c2cc(S(=O)(=O)N(C)C3CCCCC3)ccc21 | x | 0% | x | x | x | x
CCCCOC(=O)Nc1nnc(/C=C/c2ccc(OC)cc2)s1 | 4% | -5% | -5 | -12% | 32% | -7
O=C(O)C(Cc1cccs1)C(=O)O | -3% | x | x | x | x | x
Cc1ccc(N(C)S(=O)(=O)c2cccc(C(=O)NCC(c3ccco3)N3CCCC3)c2)cc1 (stereo unspecified) | x | -1% | x | 3.3µM* | 9.3µM* | x
CCCCSc1ncnc2c1c(-c1ccccc1)cn2-c1cccc(F)c1 | x | -1% | x | x | x | x
CC1CCC2C(C)C(=O)OC3O[C@]4(C)CCC1[C@@]32OO4 (stereo partly specified) | x | x | 10 | x | x | -5
Fc1ccc(Nc2nc(SCc3ccccc3F)nc3ccccc23)cc1 | x | 3% | x | x | x | x
COC(=O)C1=C(c2ccc(F)cc2OCc2ccccc2)C[C@@H]2CC[C@H]1N2C(=O)NCCOc1ccc(OC)cc1 | x | 9% | x | 3.3µM* | u | x
Cn1cc(Cl)c(C(=O)NC2CCCCCC2)n1 | 1% | -12% | 14* | x | 27% | 23*
O=C1CN(C(=O)COc2ccc(Br)cc2F)c2ccccc2N1 | 1% | -10% | 0 | 8.3µM* | 5.9µM* | 3
Clc1ccc(-c2nc3ccccc3[nH]2)cn1 | -34% | 9% | 23* | 7% | 38% | 31
COc1cc(OC)cc(C(=O)Nc2cccc3ccccc23)c1 | -6% | 5% | 7 | 13% | -12% | 6
Cc1ccc(NC(=O)CN(C)C(=O)c2ccc(S(=O)(=O)N(C)c3ccccc3)cc2)cc1 | x | -20% | 2 | u | u | -11
CC(CCc1ccccc1)NC(=O)CSc1cccc[n+]1[O-] (stereo unspecified) | x | 0% | 9 | 6% | 2% | -17
Fc1cccc(Nc2ncnc3c2cnn3-c2ccccc2)c1 | -45% | 8% | 30* | 38% | 52% | 80*
O=C1CC(Sc2ccc(Cl)cc2)C(=O)N1Cc1ccncc1 (stereo unspecified) | 3% | 7.1µM* | -2 | 10% | -1% | 7
COC(=O)c1ccc(NC(=S)NCCCn2ccnc2)cc1 | 6% | x | -3 | -16% | -15% | -3
O=C(O)c1ccc(N/N=C/c2cccc(F)c2)cc1 | -25% | -16% | 81* | 267% | 214% | 69*
O=C(NCCc1ccc(Cl)cc1)c1cnc2n(c1=O)CCS2 | -33% | 3% | 41* | 4% | 17% | +
CCCCNC(=O)CN1C(=O)c2cccc(N)c2C1=O | x | 1% | 6 | 48% | 31% | 12
